Bioassay records (PubChem BioAssay)
Compounds with a hit are over-represented: about 12% of the library has one in this group of screens.
CHOP inhibitor: blocks CHOP induction under ER stress. inhibition, % at 10 µM. 220,000 tested, 3.8% active. CHO-K1 CHOP-promoter luciferase, tunicamycin-induced, 15-18 h. AID 2732;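 active = compounds that reduced the stress-induced luciferase reporter signal by more than about 70% of percent inhibition, limit read from the data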;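 also: 0% = tunicamycin plus vehicle and 100% = wells without tunicamycin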
Arbovirus inh: arbovirus infection inhibition; arbovirus infection cell-based antiviral screen; inhibition, % at 10 µM; 200,000 tested, 0.37% active; AID 1251; in the data active = inhibition above about 30%
Lmaj promast: Leishmania major promastigote growth inhibition | AID 1063 | 200,000 tested, 9% active | Leishmania major promastigotes, resazurin fluorescence viability | inhibition, % at 10 µM; in the data active = inhibition above about 50%;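 also: promastigotes grown with compound for 44 hours at 28 °C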
WT yeast gro inh: growth inhibition of WT yeast, mitochondrial fusion screen. 190,000 tested, 2.1% active. inhibition, % at 10 µM. mitochondrial fusion phenotypic screen, WT strain; in the data active = inhibition above about 58%; tested in S. cerevisiae
Starred values were filed as active, the others as inactive; x = no result given.

SMILES	CHOP inhibitor	Arbovirus inh	Lmaj promast	WT yeast gro inh
Cc1ccc(-c2csc(N(CC3CCCO3)C(=O)c3ccco3)n2)cc1 (centres undefined)	44.8	6.3	75.8*	69.4*
COc1ccc(C(=O)/C=C/C(=O)N(CC(=O)NC2CCCCC2)Cc2ccccc2)c(O)c1	107.6*	-40.0	44.2	40.6
O=C(NNC(=O)c1cccnc1SCc1cccc([N+](=O)[O-])c1)c1ccccn1	51.6	-31.7	98.5*	1.1
COc1ccc(OC)c(/C=N/NC(=O)c2[nH]ncc2Br)c1	13.4	x	x	x
COc1cc(CNCCN(C)C)c(Br)cc1OCC(=O)NCc1ccccc1	7.3	0.5	99.5*	5.2
Cc1ccc(C2(C)CC(C)(C)N(C(=O)CSc3nnc(C)s3)c3ccccc32)cc1 (centres undefined)	43.0	-23.3	28.4	59.2*
CC(C)=CC(=O)OCC(=O)Nc1ccc(Cl)cn1	75.3*	-3.1	-0.2	6.2
COC(=O)c1ccc(/C=N/Nc2nc(C)c(C)s2)cc1	-40.6	x	x	x
COc1ccc(C2CC(c3ccc([N+](=O)[O-])cc3)=NN2C(=O)c2ccccc2)cc1OC (centres undefined)	15.1	0.3	7.5	-12.6
COc1cccc(C(=O)Oc2ccc3c(C)cc(=O)oc3c2C(C)=O)c1	-14.4	2.3	-9.2	9.3
Clc1ccccc1C1=Nn2c(nnc2-c2ccncc2)SC1	54.7	58.8*	6.7	19.9
COc1ccc(N(C(=O)c2cnccn2)C(C(=O)NC2CCCCC2)c2ccc(Cl)cc2)cc1 (centres undefined)	x	x	-3.4	x
Cc1ccc(NC(=O)CN(C)C(=O)c2cc3ccccc3o2)cc1	18.8	5.1	-8.8	-7.0
CS(=O)(=O)N1CCN(c2ccccc2NC(=O)c2ccc([N+](=O)[O-])o2)CC1	-49.4	3.9	100.2*	1.1
O=c1ccc(Cc2ccccn2)n[nH]1	-10.0	8.9	-5.8	-18.8
CCc1cccc(NC2c3ccccc3C(=O)N2c2cccnc2)c1 (centres undefined)	-22.7	0.4	0.1	3.8
Cc1ccc(CON=C2CCN(c3ncc(C(F)(F)F)cc3Cl)CC2)cc1	44.5	8.6	-6.5	40.6
CCCC(=O)Nc1ccc(-c2csc(N/N=C\c3ccncc3)n2)cc1	-11.0	x	x	x
CC(C)(C)c1ccc(C2(C)NC(=O)N(CC(=O)Nc3ccc4c(c3)OCO4)C2=O)cc1 (centres undefined)	37.4	-3.8	76.8*	11.9
O=C(COc1ccc2ccc(=O)oc2c1)c1ccccc1	-10.7	x	x	x
CCOC(=O)c1c2c(n(C)c1COC)C(=O)C(=O)c1ccc(Br)cc1-2	x	x	99.6*	x
COc1ccc(-c2nc(NC(=O)c3ccc(OCC(=O)Nc4ccc(F)cc4)c(OC)c3)sc2C)cc1	62.7	-27.6	69.0*	8.9
CCn1nnnc1SCC(=O)NC1Cc2ccccc2C1	6.8	x	x	x
C/C=C(\C)CN1CCN(c2cccc(C)c2C)CC1	29.4	-0.8	5.6	-2.6
COCCCNc1nc(-c2ccncc2)nc2ccccc12	58.5	32.6*	30.3	-6.4
SMILES	CHOP inhibitor	Arbovirus inh	Lmaj promast	WT yeast gro inh
O=C(Nc1nc2ccccc2s1)c1ccccc1	2.1	6.0	21.6	25.9
Cc1nn(-c2cc(N3CCCCC3)ccc2N)c(=O)c2ccccc12	2.6	11.1	-4.4	1.5
COc1cccc(N/C(N)=N/c2nc(C(F)(F)F)cc(=O)[nH]2)c1	51.5	3.8	-4.7	-15.1
COCCNS(=O)(=O)c1ccc(OCC(=O)OC)c(Cl)c1	92.2*	4.3	1.2	8.0
C/C(CC(=O)Nc1c(C)cc(C)cc1C)=N\NC(=O)c1cnccn1	7.5	-2.9	-4.9	-4.9
Clc1ccc(COc2ccccc2CNCc2cccnc2)cc1	25.3	0.7	98.8*	9.2
Cc1nnc(NCc2ccncc2)c2ccccc12	-7.4	0.8	-3.8	-11.5
Cc1c(C(=O)Nc2ccccc2-c2ccccc2)cccc1[N+](=O)[O-]	9.3	-1.9	-0.4	8.5
CCCC(=Nc1ccccc1OC)C1=C(O)CC(c2ccccc2)CC1=O (centres undefined)	-14.3	-10.4	99.3*	-11.4
Cc1ccc(-c2cc(N)n(Cc3ccc(Cl)cc3)n2)cc1	24.0	-11.4	86.6*	-1.4
O=C(NNc1ccc([N+](=O)[O-])cc1)c1ccccc1Cl	-18.0	-13.6	-11.2	27.4
Cc1cc(NC(=O)c2ccc(C)s2)n(-c2nc3ccccc3[nH]2)n1	-27.6	-9.8	-0.8	11.2
Cc1ccc2cc(CN(CC3CCCO3)C(=S)NCc3ccco3)c(=O)[nH]c2c1 (centres undefined)	3.8	0.4	25.8	-10.7
Cc1ccc(C(=O)OC2CCS(=O)(=O)c3sccc32)cc1 (centres undefined)	76.9*	2.2	-1.2	16.5
COc1cccc(Cn2cc(N)cn2)c1	7.2	-20.7	98.4*	-3.6
Cc1cc(C)c(S(=O)(=O)c2ccc(Cl)cc2C)c(Cl)n1	12.8	-7.1	100.3*	-4.0
COc1ccc2cc(CCN3C(=O)c4ccccc4C3=O)c(=O)[nH]c2c1	-18.3	2.8	-9.6	-12.3
CCN(CC)S(=O)(=O)c1ccc(C(=O)Oc2cc(C)[nH]c(=O)c2[N+](=O)[O-])cc1	4.4	0.7	-3.2	2.7
CC(C)(C)C(=O)Nc1nc(C2CCCN2S(=O)(=O)c2ccc(Cl)cc2)cs1 (centres undefined)	21.2	14.7	7.3	-14.7
CC(=O)NC(Cc1ccccc1C)C(=O)NC1CCN(C(=O)c2ccc(C)cc2)CC1 (centres undefined)	-13.8	-0.8	-3.8	13.5
CCC(=O)Nc1ccc(Nc2ccccc2)cc1	-12.9	-8.0	93.3*	-5.1
Cc1nnc(SCc2nc3ccccc3s2)n1-c1ccccc1	-18.9	-4.2	-4.7	-0.2
CC1Cc2ccccc2N1C(=O)Cc1cccs1 (centres undefined)	70.6*	-4.4	-2.0	-2.8
OCC1(Cc2ccccc2)CCN(Cc2cnn(-c3ccccc3F)c2)CC1	29.0	-5.3	87.7*	-6.1
COc1ccc(NC(=S)N(CCc2c(C)[nH]c3ccc(C)cc23)Cc2ccco2)cc1	14.6	4.0	31.3	68.7*
SMILES	CHOP inhibitor	Arbovirus inh	Lmaj promast	WT yeast gro inh
Nc1nc(SCC(=O)Nc2ccccc2)nc2nc3c(cc12)CCCC3	30.4	-6.4	66.0*	-3.9
Cc1ccc(OCC(=O)N/N=C/c2ccc([N+](=O)[O-])o2)cc1	45.3	-18.3	100.0*	19.9
CCOc1cc(/C=N/n2cnnc2)ccc1OS(=O)(=O)c1ccc(C)cc1	21.3	-4.6	79.3*	17.9
CC(COc1ccccc1)N1CCC(CO)(CCc2ccccc2)CC1 (centres undefined)	-9.5	-19.8	97.4*	3.5
Cc1nnc(SCC(=O)Nc2nsc(-c3ccccc3)n2)s1	10.1	17.2	-8.8	7.1
O=C(CSc1ncn[nH]1)Nc1ccc(OCc2ccccc2)cc1	-18.7	2.4	18.0	7.4
